Compounds without any hit were thinned out: in the full panel of roughly 79,000, 15% have a hit. Calls of active or inactive are those of the source. Cut-off read from the data, not from the text of the source: active = growth inhibition above about 70%; inactive = the rest.

A short description of the first assay: NCI Yeast Anticancer Drug Screen. Data for the mlh1 strain (AID 171).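 Note: 0% = growth of vehicle-treated control cultures of the same strain.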 The following applies: S. cerevisiae mlh1 strain growth inhibition; at 33.0 µM; stronger effect = higher value. Put shortly: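 Read-out: growth inhibition versus vehicle controls. Strain: engineered yeast with a defined DNA repair or cell cycle defect, compound-treated.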
Regarding `CS(=O)(=O)SCc1ccc([N+](=O)[O-])cc1`, the growth inhibition was 99% (active).

Regarding `Cc1csc(=S)n1OC(=O)NC1CCCCC1`, the growth inhibition is 99% (active).

Consider `CCOc1ccc(NC(=O)C2=C(C)NC(C)=C(C(=O)Nc3ccc(OCC)cc3)C2c2cccc([N+](=O)[O-])c2)cc1`, for which the growth inhibition is 25% (inactive).

As for `CC(C)(C)N=C(NO)c1ccccc1`, the growth inhibition is 20% (inactive).

For `CCCCC/C(=C(\C#N)C(=O)OCC)c1ccccc1`, the growth inhibition was 10% (inactive).

On to `O=C(NCCCl)Sc1ccc(Cl)cc1`, for which the growth inhibition is 19% (inactive).

`O=C1Nc2ccc(Br)cc2C1=Nc1ccc2c(c1)OCO2`: the growth inhibition is -30% (inactive).

On to `CCC(C)OC(=O)Nc1ccc(C)c(NC(=O)OC(C)CC)c1` (stereo not drawn), for which the growth inhibition is 2% (inactive).

As for `O=C(O)c1cc2ccc(Cl)cc2c(O)c1C1=CCCCC1`, the growth inhibition was 68% (inactive).

In the case of `CN(C)Cc1cc(N=Nc2ccc(Cl)cc2)ccc1OC(=O)c1ccccc1`, the growth inhibition is 31% (inactive).

Turning to `CN1CCN(C(=O)/C=C/C(=O)c2ccccc2)CC1`, the growth inhibition is 85% (active).

As for `CCCC/C=C/C(C)(C(=O)OCC)C(=O)OCC`, the growth inhibition was 5% (inactive).

On to `Cc1nc(-c2cc3cc([N+](=O)[O-])ccc3oc2=O)cs1`, for which the growth inhibition is 34% (inactive).

Consider `Cc1nc2ccccc2nc1NNc1ccccc1`, for which the growth inhibition was 30% (inactive).

Take `CN(C)[C@@H]1C(=O)C(C(N)=O)=C(O)[C@@]2(O)C(=O)C3=C(O)c4c(O)cccc4C[C@H]3C[C@@H]12`: the growth inhibition was 97% (active).

`COc1ccc(NC(=O)CC2SC(=Nc3ccccc3C)NC2=O)c([N+](=O)[O-])c1` (stereo not drawn): the growth inhibition is 11% (inactive).

`COc1cc(O)c2c(c1O)C(=O)c1cc(C)ncc1C2=O`: the growth inhibition was 54% (inactive).

Turning to `CSc1nnc(SC)nn1`, the growth inhibition was 55% (inactive).

As for `COc1cc(/C=C2\CCC/C(=C\c3ccc(O)c(OC)c3)C2=O)ccc1O`, the growth inhibition is -1% (inactive).

Take `CN(C)CCNC(=O)c1cccc2cc([N+](=O)[O-])ccc12`: the growth inhibition is 69% (inactive).

With `CCC(C)(C)c1ccc(Oc2cccc(C(=O)O)c2)cc1`, the growth inhibition is 31% (inactive).

With `CCCCCCSc1ncnc2[nH]ncc12`, the growth inhibition was -2% (inactive).

In the case of `CC(=O)Nc1ccc(/C=C/[N+](=O)[O-])cc1`, the growth inhibition is 22% (inactive).

For `CCOC(=O)c1[nH]n(-c2ccccc2)c(=O)c1C=NC(=S)C(N)=S`, the growth inhibition is 96% (active).

As to `CCCC(O)C1CC(C(C)C)CCC1C` (stereo not drawn), the growth inhibition was 9% (inactive).

For the compound `O=[n+]1c2ccccc2n([O-])c2cc(Br)ccc21`, the growth inhibition was 99% (active).

For `CN(C)CCNC(=O)c1cccc2c1Oc1c(cccc1[N+](=O)[O-])O2`, the growth inhibition is 38% (inactive).

For `Nc1ncc(-c2ccc(Br)cc2)s1`, the growth inhibition was 94% (active).

As for `Cc1cc2cc3cc(C)c(N)cc3nc2cc1N`, the growth inhibition was 79% (active).

Regarding `CC12C(=O)OC(=O)C(c3ccccc31)c1ccccc12`, the growth inhibition is -6% (inactive).

Take `c1ccc2c(OCC3CO3)cccc2c1` (stereo not drawn): the growth inhibition was 10% (inactive).

On to `CCOC(=N)c1ccc(O)c(OC)c1`, for which the growth inhibition was 1% (inactive).

`Nc1cc(N)c(N=Nc2cccc3c(S(=O)(=O)O)cccc23)cc1N=Nc1cc([N+](=O)[O-])ccc1O`: the growth inhibition was -18% (inactive).

For `COC(=O)Oc1cc(Cl)c(Cl)cc1Cl`, the growth inhibition is 3% (inactive).

Consider `O=C(O)C1CC(c2ccccc2)=NN1c1ccccc1` (stereo not drawn), for which the growth inhibition is 8% (inactive).

On to `COc1cc([C@@H]2c3cc4c(cc3[C@@H](Nc3ccc(NC(=O)c5cc([N+](=O)[O-])cn5C)cc3)[C@H]3COC(=O)[C@H]23)OCO4)cc(OC)c1O`, for which the growth inhibition is 39% (inactive).

In the case of `O=C(O)c1ccccc1/C=N/N=C1c2ccccc2-c2ccccc21`, the growth inhibition was -9% (inactive).

Regarding `O=C1CC(=O)c2ccccc21`, the growth inhibition is 4% (inactive).

Turning to `Nc1ncnc2c1ncn2C1OC(CO)CC1O` (stereo not drawn), the growth inhibition was 66% (inactive).

Staying with this assay, now noted: S. cerevisiae mlh1 strain growth inhibition; at 100.0 µM; stronger effect = higher value.
As for `CS(=O)(=O)SCc1ccc([N+](=O)[O-])cc1`, the growth inhibition was 97% (active).

Turning to `Cc1csc(=S)n1OC(=O)NC1CCCCC1`, the growth inhibition is 98% (active).

Turning to `CCOc1ccc(NC(=O)C2=C(C)NC(C)=C(C(=O)Nc3ccc(OCC)cc3)C2c2cccc([N+](=O)[O-])c2)cc1`, the growth inhibition was 86% (active).

As for `CC(C)(C)N=C(NO)c1ccccc1`, the growth inhibition is 64% (inactive).

`CCCCC/C(=C(\C#N)C(=O)OCC)c1ccccc1`: the growth inhibition is 18% (inactive).

In the case of `O=C(NCCCl)Sc1ccc(Cl)cc1`, the growth inhibition is 93% (active).

In the case of `O=C1Nc2ccc(Br)cc2C1=Nc1ccc2c(c1)OCO2`, the growth inhibition was -27% (inactive).

For the compound `CCC(C)OC(=O)Nc1ccc(C)c(NC(=O)OC(C)CC)c1` (stereo not drawn), the growth inhibition is 96% (active).

`O=C(O)c1cc2ccc(Cl)cc2c(O)c1C1=CCCCC1`: the growth inhibition is 87% (active).

With `CN(C)Cc1cc(N=Nc2ccc(Cl)cc2)ccc1OC(=O)c1ccccc1`, the growth inhibition is 67% (inactive).

For the compound `CN1CCN(C(=O)/C=C/C(=O)c2ccccc2)CC1`, the growth inhibition was 96% (active).

Take `CCCC/C=C/C(C)(C(=O)OCC)C(=O)OCC`: the growth inhibition was 29% (inactive).

For `Cc1nc(-c2cc3cc([N+](=O)[O-])ccc3oc2=O)cs1`, the growth inhibition is 98% (active).

For the compound `Cc1nc2ccccc2nc1NNc1ccccc1`, the growth inhibition is 41% (inactive).

Take `CN(C)[C@@H]1C(=O)C(C(N)=O)=C(O)[C@@]2(O)C(=O)C3=C(O)c4c(O)cccc4C[C@H]3C[C@@H]12`: the growth inhibition was 99% (active).

As for `COc1ccc(NC(=O)CC2SC(=Nc3ccccc3C)NC2=O)c([N+](=O)[O-])c1` (stereo not drawn), the growth inhibition was 99% (active).

`COc1cc(O)c2c(c1O)C(=O)c1cc(C)ncc1C2=O`: the growth inhibition was 87% (active).

As to `CSc1nnc(SC)nn1`, the growth inhibition was 99% (active).

Turning to `COc1cc(/C=C2\CCC/C(=C\c3ccc(O)c(OC)c3)C2=O)ccc1O`, the growth inhibition is -2% (inactive).

As for `CN(C)CCNC(=O)c1cccc2cc([N+](=O)[O-])ccc12`, the growth inhibition was 92% (active).

Take `CCC(C)(C)c1ccc(Oc2cccc(C(=O)O)c2)cc1`: the growth inhibition is 96% (active).

For the compound `CCCCCCSc1ncnc2[nH]ncc12`, the growth inhibition was -3% (inactive).

In the case of `CC(=O)Nc1ccc(/C=C/[N+](=O)[O-])cc1`, the growth inhibition is 96% (active).

`CCOC(=O)c1[nH]n(-c2ccccc2)c(=O)c1C=NC(=S)C(N)=S`: the growth inhibition was 97% (active).

As for `CCCC(O)C1CC(C(C)C)CCC1C` (stereo not drawn), the growth inhibition was 95% (active).

Take `O=[n+]1c2ccccc2n([O-])c2cc(Br)ccc21`: the growth inhibition was 98% (active).

As to `CN(C)CCNC(=O)c1cccc2c1Oc1c(cccc1[N+](=O)[O-])O2`, the growth inhibition is 75% (active).

With `Nc1ncc(-c2ccc(Br)cc2)s1`, the growth inhibition is 97% (active).

Consider `Cc1cc2cc3cc(C)c(N)cc3nc2cc1N`, for which the growth inhibition was 95% (active).

Consider `CC12C(=O)OC(=O)C(c3ccccc31)c1ccccc12`, for which the growth inhibition was -6% (inactive).

Turning to `c1ccc2c(OCC3CO3)cccc2c1` (stereo not drawn), the growth inhibition is 40% (inactive).

`CCOC(=N)c1ccc(O)c(OC)c1`: the growth inhibition is 1% (inactive).

Regarding `Nc1cc(N)c(N=Nc2cccc3c(S(=O)(=O)O)cccc23)cc1N=Nc1cc([N+](=O)[O-])ccc1O`, the growth inhibition is 23% (inactive).

As to `COC(=O)Oc1cc(Cl)c(Cl)cc1Cl`, the growth inhibition was 13% (inactive).

For `O=C(O)C1CC(c2ccccc2)=NN1c1ccccc1` (stereo not drawn), the growth inhibition was 96% (active).

`COc1cc([C@@H]2c3cc4c(cc3[C@@H](Nc3ccc(NC(=O)c5cc([N+](=O)[O-])cn5C)cc3)[C@H]3COC(=O)[C@H]23)OCO4)cc(OC)c1O`: the growth inhibition was 53% (inactive).

Take `O=C(O)c1ccccc1/C=N/N=C1c2ccccc2-c2ccccc21`: the growth inhibition is 8% (inactive).

Take `O=C1CC(=O)c2ccccc21`: the growth inhibition is 65% (inactive).

Regarding `Nc1ncnc2c1ncn2C1OC(CO)CC1O` (stereo not drawn), the growth inhibition was 91% (active).

The values are drawn from PubChem BioAssay (NCI).
